“And” between values parts separate entries of the source, which are not always exact repeats. Identical values can stand only once. Inconclusive results are not listed. Where a call stands in place of a potency, no number is given. Where a structure was tested more than once in an assay, its records may differ in their call. The source made the active and inactive calls. Unless noted, calls come from the whole dose curve; as a rule, active = well fitted curve in the direction sought with a large enough effect; inconclusive = small, poorly fitted or top-dose-only effect, or another doubt; inactive = no such curve, though single readings can be large; an effect the other way counts as inactive or inconclusive.
Key:
[1] = Primary qHTS for small molecule stabilizers of the endoplasmic reticulum resident proteome: Secreted ER Calcium Modulated Protein (SERCaMP) assay (AID 1508630); note: potency is the fitted concentration of half-maximal effect
Method in brief: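 The SH-SY5Y reporter protocol was run at 3 concentrations up to 38.3 uM (primary) or 11 concentrations (follow-up): 16 h compound, 100 nM thapsigargin for 4 h, then extracellular luciferase luminescence.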

[2] = target: Cytochrome P450 2D6 (Homo sapiens) (UniProt P10635); test: Cytochrome P450 family 2 subfamily D member 6 (CYP2D6) small molecule antagonists: luciferase biochemical (cell-free) qHTS assay (AID 1645840; active = well fitted curve in the direction sought with a large enough effect in the repeat runs; an effect the other way counts as inactive or inconclusive; note: nearly all actives have a fitted effect of over 55% in size; note: potency is the fitted concentration of half-maximal effect)
Sequence of Cytochrome P450 2D6 (Homo sapiens) (P10635 whole entry, looked up): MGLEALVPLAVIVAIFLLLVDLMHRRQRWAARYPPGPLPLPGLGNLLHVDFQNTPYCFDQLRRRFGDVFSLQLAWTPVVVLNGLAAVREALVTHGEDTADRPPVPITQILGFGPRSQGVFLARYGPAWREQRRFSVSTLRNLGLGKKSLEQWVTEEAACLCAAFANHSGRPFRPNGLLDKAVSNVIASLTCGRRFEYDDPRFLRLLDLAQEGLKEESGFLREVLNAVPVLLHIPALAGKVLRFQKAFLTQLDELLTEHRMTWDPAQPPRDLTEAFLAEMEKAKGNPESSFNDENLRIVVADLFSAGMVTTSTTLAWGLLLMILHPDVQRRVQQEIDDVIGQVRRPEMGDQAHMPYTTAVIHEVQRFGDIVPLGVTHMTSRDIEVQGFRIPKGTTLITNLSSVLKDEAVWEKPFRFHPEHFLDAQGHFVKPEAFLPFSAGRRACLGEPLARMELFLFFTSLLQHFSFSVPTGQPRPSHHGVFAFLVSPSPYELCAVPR
Method in brief: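 P450-Glo CYP2D6 system: proluciferin substrate converted by enzyme to luciferin, read by luminescence proportional to activity. Enzyme-substrate mix with compound 10 min at room temperature, then NADPH regeneration 1 h before detection reagent.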

[3] = target: Cytochrome P450 2C9 (Homo sapiens) (UniProt P11712); test: Cytochrome P450 family 2 subfamily C member 9 (CYP2C9) small molecule antagonists: luciferase biochemical (cell-free) qHTS assay (AID 1645842; active = well fitted curve in the direction sought with a large enough effect in the repeat runs; an effect the other way counts as inactive or inconclusive; note: nearly all actives have a fitted effect of over 55% in size; note: potency is the fitted concentration of half-maximal effect)
Sequence of Cytochrome P450 2C9 (Homo sapiens) (P11712 whole entry, looked up): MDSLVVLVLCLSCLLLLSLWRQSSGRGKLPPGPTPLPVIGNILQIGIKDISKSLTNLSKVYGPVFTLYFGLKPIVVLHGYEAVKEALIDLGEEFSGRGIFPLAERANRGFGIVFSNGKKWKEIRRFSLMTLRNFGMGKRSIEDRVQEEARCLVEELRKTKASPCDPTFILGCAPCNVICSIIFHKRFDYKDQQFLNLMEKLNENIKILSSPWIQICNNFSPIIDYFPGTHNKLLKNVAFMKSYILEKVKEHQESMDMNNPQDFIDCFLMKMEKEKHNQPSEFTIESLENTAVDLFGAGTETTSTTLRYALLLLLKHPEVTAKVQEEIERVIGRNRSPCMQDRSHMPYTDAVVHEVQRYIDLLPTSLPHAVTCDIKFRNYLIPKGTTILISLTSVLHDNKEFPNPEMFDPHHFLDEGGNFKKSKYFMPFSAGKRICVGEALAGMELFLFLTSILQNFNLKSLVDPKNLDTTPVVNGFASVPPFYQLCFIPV
Method in brief: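 P450-Glo CYP2C9 system: proluciferin substrate with enzyme in mix containing 0.4% BSA, 10 min at room temperature, then NADPH regeneration solution added and incubated 1 h at 37C. Detection reagent stopped reaction; luminescence read after 20 min as RLU.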

[4] = target: Papain (Carica papaya) (UniProt P00784); test: Primary qHTS assay for inhibitors of the protease papain (AID 1645873);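 note: papain turnover of Z-FR-AMC read as the AMC fluorescence gain over 10 min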; note: potency is the fitted concentration of half-maximal effect
Sequence of Papain (Carica papaya) (P00784 whole entry, looked up, the tested form may be a part): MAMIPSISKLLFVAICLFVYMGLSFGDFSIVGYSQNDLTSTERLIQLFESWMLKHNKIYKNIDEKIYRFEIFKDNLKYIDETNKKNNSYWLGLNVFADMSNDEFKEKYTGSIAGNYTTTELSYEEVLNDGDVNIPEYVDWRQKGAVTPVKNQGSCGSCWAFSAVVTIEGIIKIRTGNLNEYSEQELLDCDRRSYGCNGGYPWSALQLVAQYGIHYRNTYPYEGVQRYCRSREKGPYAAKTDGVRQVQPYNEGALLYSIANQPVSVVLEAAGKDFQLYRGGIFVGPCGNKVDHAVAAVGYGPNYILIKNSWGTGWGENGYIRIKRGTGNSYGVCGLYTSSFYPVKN

[5] = Primary qHTS for inhibitors of nuclear receptor binding SET domain protein 2 (NSD2) in an isogenic RCH-ACV NSD2 p.E1099K mutant (9B) (AID 1645876); note: nearly all actives have a fitted effect of over 70% in size; note: potency is the fitted concentration of half-maximal effect
[6] = Primary qHTS for inhibitors of nuclear receptor binding SET domain protein 2 (NSD2) in an RCH-ACV wild type WT cells (2C) (AID 1645877); note: nearly all actives have a fitted effect of over 70% in size; note: potency is the fitted concentration of half-maximal effect
[7] = target: Rap guanine nucleotide exchange factor 3 (Homo sapiens) (UniProt O95398); test: Confirmatory qHTS for antagonist of cAMP-regulated guanine nucleotide exchange factor 3 (EPAC1) (AID 1645880); note: nearly all actives have a fitted effect of over 55% in size; note: potency is the fitted concentration of half-maximal effect
Sequence of Rap guanine nucleotide exchange factor 3 (Homo sapiens) (O95398 whole entry, looked up): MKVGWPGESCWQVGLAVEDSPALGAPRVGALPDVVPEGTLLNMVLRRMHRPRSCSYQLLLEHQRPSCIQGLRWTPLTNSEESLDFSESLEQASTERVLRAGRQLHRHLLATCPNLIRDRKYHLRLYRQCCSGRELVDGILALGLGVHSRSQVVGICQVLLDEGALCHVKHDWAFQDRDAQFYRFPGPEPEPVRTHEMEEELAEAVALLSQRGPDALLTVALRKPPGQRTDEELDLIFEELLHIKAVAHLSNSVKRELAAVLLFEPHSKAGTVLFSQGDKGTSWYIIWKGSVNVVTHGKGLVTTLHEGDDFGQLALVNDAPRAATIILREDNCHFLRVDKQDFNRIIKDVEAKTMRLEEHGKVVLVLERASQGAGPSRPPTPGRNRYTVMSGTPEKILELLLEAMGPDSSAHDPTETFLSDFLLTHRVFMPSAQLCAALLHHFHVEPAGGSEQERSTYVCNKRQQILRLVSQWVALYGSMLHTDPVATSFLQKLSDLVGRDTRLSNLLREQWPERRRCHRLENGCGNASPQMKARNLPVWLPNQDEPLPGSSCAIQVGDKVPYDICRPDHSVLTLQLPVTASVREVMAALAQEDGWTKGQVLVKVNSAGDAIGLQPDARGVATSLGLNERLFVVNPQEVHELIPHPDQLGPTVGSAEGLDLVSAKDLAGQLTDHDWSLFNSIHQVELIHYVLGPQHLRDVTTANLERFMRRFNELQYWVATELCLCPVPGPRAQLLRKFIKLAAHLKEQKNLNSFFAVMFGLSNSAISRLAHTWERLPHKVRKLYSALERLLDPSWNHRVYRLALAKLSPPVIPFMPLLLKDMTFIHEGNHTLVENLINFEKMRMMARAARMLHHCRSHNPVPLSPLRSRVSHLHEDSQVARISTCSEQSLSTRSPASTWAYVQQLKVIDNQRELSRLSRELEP
Method in brief: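 Released BODIPY-GDP fluoresces less than Rap1-bound BODIPY-GDP; the signal is followed at 480/540 nm at 5-min intervals over 30 min, after 5 min at room temperature. Reactions contain 100 nM EPAC1, 250 nM RAP1B-BODIPY-GDP and 50 uM GDP; results are normalized to ATA and DMSO.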

[8] = target: Rap guanine nucleotide exchange factor 3 (Homo sapiens) (UniProt O95398); test: Confirmatory qHTS for agonist of cAMP-regulated guanine nucleotide exchange factor 3 (EPAC1) (AID 1645881);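 note: EPAC1 catalysed release of BODIPY-GDP from Rap1B seen as fluorescence loss; nearly all actives have a fitted effect of over 75% in size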
[9] = target: Rap guanine nucleotide exchange factor 4 (Homo sapiens) (UniProt Q8WZA2); test: Confirmatory qHTS for antagonist of cAMP-regulated guanine nucleotide exchange factor 4 (EPAC2) (AID 1645885); note: nearly all actives have a fitted effect of over 25% in size; note: potency is the fitted concentration of half-maximal effect
Sequence of Rap guanine nucleotide exchange factor 4 (Homo sapiens) (Q8WZA2 whole entry, looked up): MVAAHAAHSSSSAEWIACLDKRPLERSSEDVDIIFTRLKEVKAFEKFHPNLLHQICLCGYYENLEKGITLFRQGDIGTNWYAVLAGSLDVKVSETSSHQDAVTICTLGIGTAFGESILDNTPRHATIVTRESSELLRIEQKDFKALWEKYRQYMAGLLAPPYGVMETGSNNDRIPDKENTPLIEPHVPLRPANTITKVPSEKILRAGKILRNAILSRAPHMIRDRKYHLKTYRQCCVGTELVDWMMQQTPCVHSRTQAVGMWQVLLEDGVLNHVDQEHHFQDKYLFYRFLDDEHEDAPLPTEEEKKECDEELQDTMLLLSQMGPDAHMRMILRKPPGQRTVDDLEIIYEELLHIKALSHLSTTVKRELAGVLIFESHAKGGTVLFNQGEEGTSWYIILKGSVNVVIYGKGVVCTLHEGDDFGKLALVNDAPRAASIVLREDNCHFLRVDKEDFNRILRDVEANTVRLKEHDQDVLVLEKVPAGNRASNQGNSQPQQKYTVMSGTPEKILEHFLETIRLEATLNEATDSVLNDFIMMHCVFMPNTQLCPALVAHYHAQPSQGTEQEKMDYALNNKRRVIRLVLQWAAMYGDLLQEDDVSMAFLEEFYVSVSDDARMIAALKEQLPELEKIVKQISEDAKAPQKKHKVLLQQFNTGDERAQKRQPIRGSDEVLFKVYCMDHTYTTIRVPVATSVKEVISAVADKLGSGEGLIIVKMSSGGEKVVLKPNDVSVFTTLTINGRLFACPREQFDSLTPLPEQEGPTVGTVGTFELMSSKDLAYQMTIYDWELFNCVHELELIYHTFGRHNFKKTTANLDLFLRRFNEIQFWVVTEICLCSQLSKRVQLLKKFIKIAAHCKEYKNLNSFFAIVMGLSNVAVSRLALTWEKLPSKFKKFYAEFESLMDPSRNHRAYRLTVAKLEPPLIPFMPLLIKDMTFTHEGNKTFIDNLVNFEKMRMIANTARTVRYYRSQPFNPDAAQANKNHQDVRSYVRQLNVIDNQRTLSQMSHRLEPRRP

[10] = target: Catechol O-methyltransferase (Homo sapiens) (UniProt P21964); test: Confirmatory Screen for Target Class Profiling of Small Molecule Inhibitors of Methyltransferases (AID 1745852); settings: MTase-Glo luminescence, SAH detection, recombinant enzyme; measured here: COMT max response; stronger effect = lower value
Sequence of Catechol O-methyltransferase (Homo sapiens) (P21964 whole entry, looked up): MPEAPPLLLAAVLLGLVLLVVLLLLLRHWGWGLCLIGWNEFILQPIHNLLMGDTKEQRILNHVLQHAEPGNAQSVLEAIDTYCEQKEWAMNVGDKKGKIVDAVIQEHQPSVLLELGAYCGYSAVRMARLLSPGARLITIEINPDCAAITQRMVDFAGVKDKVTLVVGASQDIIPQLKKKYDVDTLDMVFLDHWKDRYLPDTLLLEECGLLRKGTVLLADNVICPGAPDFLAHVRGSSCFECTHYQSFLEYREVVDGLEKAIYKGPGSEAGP

[11] = target: Guanidinoacetate N-methyltransferase (Homo sapiens) (UniProt Q14353); test: as above; settings: MTase-Glo luminescence, SAH detection, recombinant enzyme
[12] = target: Nicotinamide N-methyltransferase (Homo sapiens) (UniProt P40261); test: as above; settings: MTase-Glo luminescence, SAH detection, recombinant enzyme; measured here: NNMT max response; stronger effect = lower value
Sequence of Nicotinamide N-methyltransferase (Homo sapiens) (P40261 whole entry, looked up): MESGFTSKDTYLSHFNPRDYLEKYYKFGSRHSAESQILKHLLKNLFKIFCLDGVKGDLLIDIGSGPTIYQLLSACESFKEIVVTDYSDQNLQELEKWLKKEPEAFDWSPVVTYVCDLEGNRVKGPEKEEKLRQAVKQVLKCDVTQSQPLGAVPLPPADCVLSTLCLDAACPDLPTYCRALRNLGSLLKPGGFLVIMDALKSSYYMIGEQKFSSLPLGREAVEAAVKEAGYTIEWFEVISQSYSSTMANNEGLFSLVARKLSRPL

[13] = target: Phenylethanolamine N-methyltransferase (Homo sapiens) (UniProt P11086); test: as above; settings: MTase-Glo luminescence, SAH detection, recombinant enzyme; measured here: PNMT max response; stronger effect = lower value
Sequence of Phenylethanolamine N-methyltransferase (Homo sapiens) (P11086 whole entry, looked up): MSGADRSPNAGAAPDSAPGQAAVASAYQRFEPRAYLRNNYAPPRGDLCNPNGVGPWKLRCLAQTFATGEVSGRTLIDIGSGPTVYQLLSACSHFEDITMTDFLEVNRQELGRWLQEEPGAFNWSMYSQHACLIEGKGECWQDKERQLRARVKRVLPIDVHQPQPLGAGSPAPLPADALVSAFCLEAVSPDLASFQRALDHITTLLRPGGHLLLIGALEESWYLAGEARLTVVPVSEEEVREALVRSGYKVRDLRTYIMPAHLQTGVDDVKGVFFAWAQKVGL

[14] = NCATS anti-infectives library activity on HEK293 viability as a counter-qHTS vs the C. elegans viability qHTS (AID 1745854)
Method in brief: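 CellTiter-Glo luminescence, read on a CCD imager, scored viability of HEK293 cells after 24 hr compound exposure at 37C. Library tested in several concentrations, 1:5 steps, up to 41.7 uM; digitonin served as control.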

[15] = A High-Content qHTS Against Drug Library for the Identification of Small Molecules that Inhibit DYT1 Early Onset Primary Dystonia-Associated Cell Pathology (AID 1645839; calls by dose curve)
Method in brief: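 Induced EGFP-delE TorsinA cells are imaged after 48 h of compound treatment. Punctate fusion-protein distribution gives the %pathology value, while nuclei counts flag toxicity. Wild-type EGFP-hTOR1A cells define the normal pattern.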

[16] = NCATS anti-infectives library activity on the primary C. elegans qHTS viability assay (AID 1745855; calls by dose curve); settings: C. elegans worm area imaging, day 7; at 41.8 µM (top of the series)
Method in brief: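 Titration-based screen in worms: eggs hatched overnight in M9, L1 larvae fed TOP10 capsules in S medium with compound, incubated 21 °C for 7 days; fluorescent objects gated by size and intensity at days 0, 3 and 7.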

[17] = target: Cytochrome P450 3A4 (Homo sapiens) (UniProt P08684); test: Cytochrome P450 family 3 subfamily A member 4 (CYP3A4) small molecule antagonists: luciferase qHTS assay (AID 1645841; active = well fitted curve in the direction sought with a large enough effect in the repeat runs; an effect the other way counts as inactive or inconclusive; note: nearly all actives have a fitted effect of over 45% in size)
Sequence of Cytochrome P450 3A4 (Homo sapiens) (P08684 whole entry, looked up): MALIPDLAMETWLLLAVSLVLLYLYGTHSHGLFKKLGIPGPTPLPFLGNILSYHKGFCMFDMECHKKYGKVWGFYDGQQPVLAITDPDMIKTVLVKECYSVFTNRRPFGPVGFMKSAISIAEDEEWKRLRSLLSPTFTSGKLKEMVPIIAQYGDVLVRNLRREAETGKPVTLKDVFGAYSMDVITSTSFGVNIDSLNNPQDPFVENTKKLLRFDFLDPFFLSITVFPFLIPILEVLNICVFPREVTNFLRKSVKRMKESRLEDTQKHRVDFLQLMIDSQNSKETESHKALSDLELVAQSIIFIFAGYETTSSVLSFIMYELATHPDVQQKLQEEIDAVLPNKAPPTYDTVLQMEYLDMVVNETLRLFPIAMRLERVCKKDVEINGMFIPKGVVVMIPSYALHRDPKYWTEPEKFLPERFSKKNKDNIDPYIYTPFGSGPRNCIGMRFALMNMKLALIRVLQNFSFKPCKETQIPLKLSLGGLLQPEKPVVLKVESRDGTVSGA
Method in brief: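 P450-Glo CYP3A4 enzyme with proluciferin substrate was preincubated with DMSO-dissolved compounds for 10 min at room temperature. NADPH regeneration solution started a 1 h reaction. Detection reagent stopped it, and luminescence was read after 20 min.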

[18] = target: Rap guanine nucleotide exchange factor 4 (Homo sapiens) (UniProt Q8WZA2); test: Confirmatory qHTS for agonist of cAMP-regulated guanine nucleotide exchange factor 4 (EPAC2) (AID 1645884);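 note: nucleotide exchange releases bodipy-GDP from Rap1 and this lowers its fluorescence; nearly all actives have a fitted effect of over 65% in size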
[19] = target: Rap guanine nucleotide exchange factor 3 (Homo sapiens) (UniProt O95398); test: Counterscreen qHTS for antagonist of cAMP-regulated guanine nucleotide exchange factor 3 (EPAC1) (AID 1645888)
Method in brief: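 Measured: fluorescence of BODIPY-GDP bound to Rap1B, which falls as exchange proceeds. Conditions include 50 uM competing GDP, 5 and 30 min reads, and a later cAMP challenge for antagonist detection.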

CCN(CC)CCCC(C)Nc1c2ccc(Cl)cc2nc2ccc(OC)cc12 (centres undefined)
Potency [1]: inactive
Potency [2]: 0.0776 µM (active)
Potency [3]: inactive
Potency [4]: 17.8 µM (active)
Potency [5]: 7.42 µM (active)
Potency [6]: 5.25 µM (active)
Potency [7]: inactive
Potency [8]: inactive
Potency [9]: inactive
activity [10]: -1.98% and -3.74%
activity change, negative = inhibition ([11]; at 29.8 µM (top of the series)): -0.149%
activity change, negative = inhibition ([11]; at 57.3 µM (top of the series)): 2.96%
activity [12]: -11.3% and -15.1%
activity [13]: 3.56% and -4.16%

COc1ccc2cc1Oc1ccc(cc1)C[C@H]1c3c(cc4c(c3Oc3cc5c(cc3OC)CCN(C)[C@@H]5C2)OCO4)CCN1C
Potency [1]: inactive
Potency [2]: 17.4 µM (active)
Potency [5]: 8.41 µM (active) and 9.16 µM (active)
Potency [6]: 9.44 µM (active) and 9.16 µM (active)
outcome [14]: inactive

CCCOC(=O)c1ccccc1
Potency [15]: inactive
Potency [2]: inactive
Potency [3]: inactive
Potency [5]: inactive
Potency [6]: inactive

CS(=O)(=O)c1ccc([C@@H](O)[C@@H](CF)NC(=O)C(Cl)Cl)cc1
Potency [15]: inactive
Potency [2]: inactive
Potency [3]: inactive

O=C1N=C(O)CN1/N=C/c1ccc(-c2ccc([N+](=O)[O-])cc2)o1
Potency [1]: 14.1 µM (active)
Potency [2]: inactive
Potency [4]: inactive
Potency [5]: inactive
Potency [6]: inactive

CN(C)CCCN1c2ccccc2Sc2ccc(Cl)cc21
Potency [1]: inactive
Potency [4]: inactive
Potency [5]: 15 µM (active)
Potency [6]: 13.3 µM (active)
outcome [14]: inactive

O=c1cc[nH]c(=S)[nH]1
Potency [1]: inactive
Potency [2]: inactive
Potency [3]: inactive
Potency [6]: inactive

C[C@@H]1C[C@H]2[C@@H]3C[C@H](F)C4=CC(=O)C=C[C@]4(C)[C@@]3(F)[C@@H](O)C[C@]2(C)[C@@]1(O)C(=O)CO
Potency [1]: inactive
Potency [6]: 2.7 nM (active) and 5.2 nM (active)

CCCCc1ncc(/C=C(\Cc2cccs2)C(=O)O)n1Cc1ccc(C(=O)O)cc1
Potency [15]: inactive
Potency [2]: inactive
Potency [3]: inactive
Potency [4]: inactive
Potency [5]: inactive
Potency [6]: inactive
outcome [14]: inactive
outcome [16]: inactive

Cc1cc2c(cc1S(N)(=O)=O)S(=O)(=O)CCC2
Potency [15]: inactive
Potency [2]: inactive
outcome [17]: inactive
Potency [3]: inactive
Potency [5]: inactive
Potency [6]: inactive

CN1CCC[C@@H]1Cc1c[nH]c2ccc(CCS(=O)(=O)c3ccccc3)cc12
Potency [15]: inactive
Potency [2]: 13.8 µM (active)
Potency [3]: 13.8 µM (active)
Potency [4]: inactive
Potency [5]: inactive
Potency [6]: inactive

CCCc1c(OCCCCc2nn[nH]n2)ccc(C(C)=O)c1O
Potency [1]: inactive
Potency [3]: 0.138 µM (active)
Potency [7]: 55.9 µM (active) and inactive
Potency [8]: inactive
Potency [18]: inactive
Potency [9]: 15.6 µM (active)
activity change, negative = inhibition [9]: -26.3% [at 12.7 µM] (inactive)
outcome [19]: inactive

CN(C)CCOC(C)(c1ccccc1)c1ccccn1 (centres undefined)
Potency [1]: inactive
Potency [3]: inactive
Potency [4]: inactive
Potency [5]: inactive
Potency [6]: inactive

N=c1c[n+](N2CCOCC2)[n-]o1
Potency [1]: inactive
Potency [4]: inactive

CCOC(=O)c1ccc(O)cc1
Potency [1]: inactive
Potency [5]: inactive
Potency [6]: inactive

COc1ccc2c(c1)C(=O)N(CCc1ccc(S(=O)(=O)NC(=O)NC3CCCCC3)cc1)C(=O)C2(C)C
Potency [1]: inactive
Potency [3]: 13.8 µM (active)

CCOc1ccc2ccccc2c1C(=O)N[C@@H]1C(=O)N2[C@@H]1SC(C)(C)[C@@H]2C(=O)O
Potency [15]: inactive
Potency [2]: inactive
Potency [3]: inactive
Potency [5]: inactive
Potency [6]: inactive

CCN(CC)CCSC(=O)C(c1ccccc1)c1ccccc1
Potency [15]: inactive
Potency [2]: 5.49 µM (active)
Potency [3]: 13.8 µM (active)

CC(C)(C)C(=O)NCCCC(=O)O
Potency [15]: inactive
Potency [2]: inactive
Potency [3]: inactive
Potency [5]: inactive
Potency [6]: inactive

CC(C)(C)c1onc(OCP(=O)(O)O)c1CC(N)C(=O)O (centres undefined)
Potency [1]: inactive
Potency [4]: inactive

CN1[C@@H]2CC(OC(=O)[C@H](CO)c3ccccc3)C[C@H]1[C@@H]1O[C@@H]12 (some centres undefined)
Potency [15]: inactive
